# Sa ugtP lethal: kills S. aureus RN4220 lacking UgtP; S. aureus RN4220 ugtP deletion, OD600 growth, 16 h; growth inhibition, % (concentration not given with the values); 330,000 tested, 0.54% active; in the data active = growth inhibition above about 68%;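 also: plate controls were untreated wells for no effect and antibiotic for full effect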
# RN4220 kill: S. aureus RN4220 growth inhibition. AID 1259311. 330,000 tested, 0.33% active. inhibition, % (concentration not given with the values). OD600, 16 h; in the data active = inhibition above about 85%;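 also: plate controls were untreated cells for no effect and reference antibiotic for full effect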
# Mtb hypoxia rep: Mtb hypoxia fluorescent reporter inhibition; AID 1159583; fluorescence inhibition, % (concentration not given with the values); 300,000 tested, 0.1% active; M. tuberculosis hypoxia-regulated fluorescent reporter, fluorescence; in the data active = fluorescence inhibition mostly above about 23%, no sharp cut-off; inactive = mostly below about 17%
# CCHFV vOTU inh: CCHFV vOTU protease inhibition | Pep-AMC fluorescence | 370,000 tested, 0.55% active | inhibition, % at 11.5 µM | AID 651958; in the data active = inhibition above about 30%; also: 0% = vehicle wells with enzyme and 100% = no enzyme wells
# SSB-PriA inh: blocks PriA binding to SSB C-terminal tail | AlphaScreen SSBct-PriA binding, biotinylated peptide | inhibition, % at 33 µM | 430,000 tested, 0.6% active | AID 1272365; in the data active = inhibition mostly above about 37%, no sharp cut-off; inactive = mostly below about 20%;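 also: plate controls were negative control peptide for no effect and reference peptide for full effect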
# An asterisk follows results filed as active; nt = no result shown; ! = repeats disagree. Shown are actives, neighbours in structure and some others; about 1.4% of the full set was active somewhere.
SMILES,Sa ugtP lethal,RN4220 kill,Mtb hypoxia rep,CCHFV vOTU inh,SSB-PriA inh
CC(NC(=O)Nc1nnc(C(F)(F)F)s1)(C(F)(F)F)C(F)(F)F,83*,74,nt,13,-9
CCCCCCCCn1c(NS(=O)(=O)c2ccc(C)cc2)c(S(=O)(=O)c2ccccc2)c2nc3ccccc3nc21,nt,nt,nt,nt,50
O=C(CSc1ccccn1)Nc1ccc(NC(=O)CSc2ccccn2)cc1,2,2,0,-4,-6
O=C(C1=C(Nc2ccccc2)c2ccccc2S(=O)(=O)N1)c1ccccc1,nt,nt,nt,5,42*
CCOc1ccccc1C=NNC(=O)CSc1n[nH]c(=O)[nH]c1=O,7,2,-2,nt,-10
CCc1ccc([C@@H]2C[C@H]3[C@@H](CN2S(=O)(=O)c2ccc(C)cc2)C(=O)C[C@@H](c2ccccc2)N3S(=O)(=O)c2ccc(C)cc2)cc1,nt,nt,nt,5,nt
O=c1[nH]nc(SCc2nc(-c3ccc(F)cc3)no2)n2nc(-c3ccco3)cc12,nt,nt,nt,nt,-10
Cc1ccccc1C(=O)Nc1ccc(-c2ccc3nnc(-c4ccccn4)n3n2)cc1,nt,nt,nt,nt,70*
COC(=O)C1=C(c2ccccc2OCc2ccccc2)CC2CCC1N2C(=O)NCCCOC(C)C (centres undefined),7,7,10,nt,nt
O=C(COc1ccc(Cl)cc1)Nc1ncc([N+](=O)[O-])s1,98*,100*,-6,15,11
Cc1cccc(N=Nc2ccc(N(C)C)cc2)c1,16,-9,1,27,55*
CCCCC(CC)COC1(c2ccccc2)OC(=O)c2ccccc21 (centres undefined),86*,-4,6,16,-29
CCSc1cccc(C(=O)Nc2ccc(OC)cc2[N+](=O)[O-])c1,nt,nt,nt,nt,51*
O=C(C1c2ccccc2Oc2ccccc21)N1CC(N2C(=O)CCC2=O)C1,nt,nt,nt,nt,-8
Cn1cc(C(=O)N(Cc2ccco2)C2CCOCC2)nn1,nt,nt,nt,nt,-19
Cc1nc2cc(NC(=O)C3COCC(=O)N3Cc3cccs3)ccc2s1 (centres undefined),nt,nt,nt,nt,17
CCOc1cc(/C=C2\SC(=S)N(NS(=O)(=O)c3ccc(C)cc3)C2=O)ccc1O,73,85*,5,14,0
COc1ccccc1-c1csc(/C(C#N)=C2\C=CC=CN2C)n1,nt,nt,nt,nt,70*
CC(C)(C)c1ccc(C(=O)Nc2cnc(N3CCOCC3)nc2)cc1,nt,nt,nt,nt,-19
C=CCn1c(Sc2ncc([N+](=O)[O-])s2)n[nH]c1=O,89*,27,11,5,4
CC(=O)c1coc2c1cc(O)c1ccccc12,-1,8,20,0,-8
CC(=O)Nc1ccc(S(=O)(=O)N2CCCC2C(=O)Nc2ccc3c(c2)OCCO3)cc1 (centres undefined),-1,-2,-7,-2,-8
CCOc1ccc(NC(=O)CSc2nnc(-c3ccccn3)n2C)cc1,-9,5,4,2,-10
COc1cc(NCCC(=O)c2cccs2)c(OC)cc1Cl,2,7,15,-12,39*
CC1CCN(c2nc3ccccn3c(=O)c2C=O)CC1,4,9,45*,7,-11
SMILES,Sa ugtP lethal,RN4220 kill,Mtb hypoxia rep,CCHFV vOTU inh,SSB-PriA inh
CC1(C)CC(NS(=O)(=O)OCC(Cl)(Cl)Cl)c2cc(C#N)ccc2O1 (centres undefined),99*,99*,0,4,6
O=C(Nc1ccc(Nc2ccc(-n3cccn3)nn2)cc1)Nc1cccc(F)c1,nt,nt,nt,nt,36*
CCCN1CCCc2cc(CCNS(=O)(=O)c3cccc(F)c3)ccc21,nt,nt,nt,nt,65*
CCCCOC(=O)Nc1sc2c(c1C(=O)OC)CCC2,92*,7,2,14,-9
NC(=NOC(=O)Cc1ccc(Cl)cc1)c1ccccn1,-10,1,8,nt,-3
O=C(NCCn1ccnc1-c1ncccn1)c1ccc(Cl)s1,nt,nt,nt,nt,5
O=C([O-])c1ccccc1-[n+]1c(-c2ccccc2)cc(-c2ccccc2)cc1-c1ccccc1,98*,98*,12,0,nt
Brc1ccc(-c2cn3nc4c(nc3n2)CCCC4)cc1,13,2,nt,-29,-3
O=[N+]([O-])c1ccc(O)c(C=Nc2cccc3ncccc23)c1,66,80,8,27,68*
Cc1ccc(-n2ncc3c(=O)[nH]c(SCC(=O)N4CCC(C)CC4)nc32)cc1C,nt,nt,nt,-1,86*
[O-][n+]1c2ccccc2[n+]([O-])c2cc(O)ccc21,17,25,42*,9,26
CC(C)OC(=O)CSc1nc2c(c(C3CC=CCC3)c1C#N)CCC2 (centres undefined),35,-2,3,-15,-44
CCOC(=O)c1cnc(-n2[nH]c(C)cc2=O)[nH]c1=O,-6,17,-4,1,93*
O=C(Oc1c(CN2CCOCC2)cc(Cl)c2cccnc12)c1ccc(F)cc1,-6,8,3,20,88*
CC1CCC2C(C)C(=O)OC3OC4(C)CCC1C32OO4 (centres undefined),21,7,81*,-3,3
CCC(=O)NC(=S)Nc1ccc(NC(=O)c2ccco2)cc1,25,3,nt,20,-4
COc1ccc(NC(=S)Nc2ccc(N)c([N+](=O)[O-])c2)cc1,4,4,nt,17,39*
NC(N)=NS(=O)(=O)c1ccc(NC(=S)NC(=O)/C=C/c2ccccc2)cc1,5,3,-7,16,-3
N#Cc1nc(COc2ccc(Br)cc2)oc1N1CCCCC1,nt,nt,nt,nt,104*
CN=C(Nc1ccc(Cl)cc1)c1cccc(C(F)(F)F)c1,-13,2,2,-3,3
O=C(CSc1nc2c(-c3ccccc3)c[nH]c2c(=O)n1C1CC1)NC1CCCC1,nt,nt,nt,nt,-6
CC(C)c1cc(C(=O)OCC(=O)NC(=O)NCc2ccco2)c(O)c(C(C)C)c1,94*,-7,-4,28,-5
O=C(NCC1COC2(CCCC2)O1)c1ccc([N+](=O)[O-])cc1Cl (centres undefined),nt,nt,nt,nt,4
CCCN1CCCc2cc(CCNC(=O)c3ccccc3Cl)ccc21,nt,nt,nt,nt,53*
COc1ccccc1-c1nnc(C2CCN(C(=O)c3cc(C)on3)CC2)s1,nt,nt,nt,nt,-10
SMILES,Sa ugtP lethal,RN4220 kill,Mtb hypoxia rep,CCHFV vOTU inh,SSB-PriA inh
O=C(O)c1ccc(CN2C(=O)c3cccc4c([N+](=O)[O-])ccc(c34)C2=O)cc1,97*,46,-1,nt,3
CCCCCC1CCC(c2ccc(C(N)=NO)cc2)CC1 (centres undefined),nt,nt,nt,nt,0
CCOc1ccc(NC(=S)NC23CC4CC(CC(C4)C2)C3)cc1,nt,nt,nt,-1,-12
Cc1ccc(S(=O)(=O)N2[C@@H](c3ccc(C(C)(C)C)cc3)C(C(=O)O)=CC[C@H]2c2ccc(Cl)c(Cl)c2)cc1,95*,100*,4,19,-10
COc1ccccc1-c1nnc(NC(=O)C2CCCN2S(=O)(=O)c2cccs2)o1 (centres undefined),nt,nt,nt,6,75*
O=C(OC12CCCN(C1)/C(=C/c1ccc(Cl)cc1)C2)C1CCCC1 (centres undefined),nt,nt,nt,11,nt
COc1ccc(-c2sc(Nc3ccccc3)n[n+]2-c2ccc(F)cc2)cc1Br,1,-2,-2,6,-1
Nc1ccccc1Nc1ccccc1,-3,24,nt,2,64*
O=C(c1ccc2c(c1)OCO2)n1sc(=O)c2ccccc21,nt,nt,nt,nt,-1
Cc1c(C(=O)Nc2nc(-c3ccccn3)cs2)oc2ccccc12,81,83,13,nt,69*

# Screens deposited in PubChem by several laboratories.
